The source made the active and inactive calls. Calls follow the shape of the full dose curve.

Sequence of Polyunsaturated fatty acid lipoxygenase ALOX12 (Homo sapiens) (P18054 whole entry, looked up): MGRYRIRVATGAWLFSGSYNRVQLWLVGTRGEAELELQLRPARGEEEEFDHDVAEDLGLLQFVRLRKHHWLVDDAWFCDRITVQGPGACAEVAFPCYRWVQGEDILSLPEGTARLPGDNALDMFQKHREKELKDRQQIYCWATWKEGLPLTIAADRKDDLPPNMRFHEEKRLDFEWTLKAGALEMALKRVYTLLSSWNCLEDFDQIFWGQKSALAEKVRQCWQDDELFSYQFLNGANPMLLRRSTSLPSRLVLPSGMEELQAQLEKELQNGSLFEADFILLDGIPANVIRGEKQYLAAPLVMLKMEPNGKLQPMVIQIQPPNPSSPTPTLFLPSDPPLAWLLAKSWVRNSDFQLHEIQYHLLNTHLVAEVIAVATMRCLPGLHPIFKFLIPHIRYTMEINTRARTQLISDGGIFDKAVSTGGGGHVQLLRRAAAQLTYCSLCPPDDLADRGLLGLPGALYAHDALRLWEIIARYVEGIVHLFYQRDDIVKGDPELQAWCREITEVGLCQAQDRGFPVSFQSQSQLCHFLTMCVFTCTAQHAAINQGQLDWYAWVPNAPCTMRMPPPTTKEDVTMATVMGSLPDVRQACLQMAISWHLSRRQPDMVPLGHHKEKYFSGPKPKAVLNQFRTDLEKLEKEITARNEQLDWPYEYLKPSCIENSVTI

This experiment concerns the target Polyunsaturated fatty acid lipoxygenase ALOX12 (Homo sapiens) (UniProt P18054). Nature of the experiment: Inhibitors of 12-hLO (12-human lipoxygenase): Cuvette-Based Hit Assay for Validation of Followup Compounds. The conditions noted are these: purified 12-hLO, cuvette absorbance 234 nm. As for the experimental part:
The enzyme activity of 12-hLO was determined by a direct measurement of product formation by monitoring the absorbance at 234 nm in a 2 mL cuvette. IC50 values of inhibitors were obtained by measuring the enzymatic rate at a variety of concentrations (Carroll et al, Segraves et al). This assay was used to validate actives or inconclusive putative inhibitors identified in the primary screen (see related BioAssay AIDs). Assay Provider: Holman, T.R., University of California, Santa Cruz Screening Center PI: Austin, Christopher P. Screening Center: NIH Chemical Genomics Center
For control experiments, 2 mL of substrate buffer (10 uM arachidonic acid / 25 mM HEPES / 0.01% (v/v) Triton X-100, pH 8.0) was aliquoted in a cuvette with a magnetic stir bar. After equilibrium was ensured, an aliquot of inhibitor solvent was added (DMSO), and equilibrium was once again assured. The reaction was started by adding enzyme to the cuvette and the reaction was followed until completed. The inhibition experiments were performed as above, except the actual inhibitory compound was added instead of vehicle. To achieve an IC50, typically 5 concentrations of the inhibitor were studied. If the inhibitor concentration was constant, then five different reaction volumes were used. Step \ Parameter \ Value \ Description 1; UV-Vis; 234 nm; Equilibration 2; Reagent; 2 mL; Substrate buffer 3; UV-Vis; 234 nm; Equilibration 4; Reagent; varies; Compound 5; UV-Vis; 234 nm; Equilibration 6; Reagent; 50-200 nM; Enzyme 12-hLO 7; UV-Vis; 234 nm; Enzymatic reaction Step \ Notes 1; Blank cuvette to air. 2; 10 uM AA, 25 mM HEPES, 0.01% Triton X-100, pH 8. 3; No change in absorbance ensured. 4; Compound vehicle or compound in various concentrations depending on potency. 5; No change in absorbance ensured. 6; Enzyme concentration to achieve reaction rate between 0.02 and 0.04 AU/s. 7; Enzymatic reaction visualized until completion.
With `Cc1ccc(C(=O)/C=C/c2c[nH]c3ccccc23)cc1`, the Potency is 34.6 µM (active).

`CCc1cc(-c2[nH]ncc2-c2ccc3c(c2)OCO3)c(O)cc1O`: the Potency is 22.2 µM (active).

Consider `O=S(=O)(Nc1ccc(O)c(Sc2nc3ccccc3s2)c1)c1ccc(Cl)cc1`, for which the Potency is 8.77 µM (active).

In the case of `CC1=NN(c2ccc(Cl)cc2)C(=O)C1C(c1cccc(O)c1)c1c(C)[nH]n(-c2ccc(Cl)cc2)c1=O` (stereo not given), the Potency is 7.55 µM (active).

For the compound `CCc1ccc(S(=O)(=O)/N=C2/C=C(Sc3ncn[nH]3)C(=O)c3ccccc32)cc1`, the Potency was 23.2 µM (active).

For `c1ccc(-c2nc(NCc3cccnc3)c3oc4ccccc4c3n2)cc1`, the Potency was 14 µM (active).

For the compound `Cc1nc(N)sc1-c1csc(N(C)c2ccc(O)cc2)n1`, the Potency was 15.6 µM (active).

For the compound `Oc1ccc(-c2nc(-c3ccc(O)c(O)c3)cs2)cc1`, the Potency is 0.7 µM (active).

Consider `COc1ccc(-c2n[nH]c(C)c2-c2ccc(Cl)cc2)c(O)c1`, for which the Potency is 19.4 µM (active).

In the case of `O=C(Nc1nnc(-c2ccc(Cl)cc2)o1)c1ccccc1Br`, the Potency was 18.3 µM (active).

For the compound `CCCOC(=O)c1ccc(Oc2cn[nH]c2-c2ccc(OC)cc2O)cc1`, the Potency is 26.8 µM (active).

For `Cc1ccc(C(=O)Nc2nnc(-c3ccco3)o2)cc1C`, the Potency is 15.7 µM (active).

As to `O=C(CSc1n[nH]c(-c2ccccc2)n1)c1ccc(O)c(O)c1`, the Potency was 24.2 µM (active).

For the compound `COc1cc(CNc2ccc(N3CCCC3)cc2)ccc1OCc1ccccc1`, the Potency is 25 µM (active).

Consider `Oc1ccccc1-c1cc(-c2cccc(F)c2)n[nH]1`, for which the Potency is 18.9 µM (active).

As to `CSc1ccc(S(=O)(=O)Nc2ccc(S(=O)(=O)Nc3ccc(C)cc3)cc2)cc1`, the Potency was 21.1 µM (active).

In the case of `Oc1ccccc1-c1cc(-c2ccc3c(c2)OCCO3)n[nH]1`, the Potency was 31.3 µM (active).

As to `CCCOC(=O)c1ccc(Oc2c(-c3ccc(O)cc3O)n[nH]c2C)cc1`, the Potency is 16.7 µM (active).

As for `Oc1ccc(C2=Nn3c(nnc3-c3ccco3)SC2)cc1O`, the Potency was 33.3 µM (active).

Take `COc1ccc(-c2[nH]ncc2-c2ccc(Cl)cc2)c(O)c1`: the Potency was 28.6 µM (active).

Regarding `CSCCC(NC(=O)c1ccc(Cl)cc1)C(=O)OCC(=O)Nc1ccc(C#N)cc1` (stereo not given), the Potency is 18.3 µM (active).

`Cc1ccc(C(=O)Nc2nnc(-c3ccco3)o2)cc1`: the Potency was 6.52 µM (active).

Regarding `CCOc1ccc(-c2[nH]ncc2Oc2cccc(OC)c2)c(O)c1`, the Potency was 28.1 µM (active).

For `Oc1ccc(Cl)cc1-c1cc(-c2ccco2)[nH]n1`, the Potency is 21.5 µM (active).

Regarding `O=C(Nc1nnc(-c2ccccn2)o1)c1ccc(Br)cc1`, the Potency is 3.26 µM (active).

For `Cc1ccc(NC(=O)Nc2cccs2)c(Cl)c1`, the Potency is 22.4 µM (active).

With `Cc1[nH]nc(-c2ccc(O)cc2O)c1-c1ccc(Cl)cc1`, the Potency was 19 µM (active).

Consider `Oc1ccccc1-c1cc(-c2ccccc2Cl)[nH]n1`, for which the Potency is 16 µM (active).

As for `COc1cc(CNc2ccc(O)cc2)cc(Br)c1OCc1ccccc1F`, the Potency is 24.1 µM (active).

As to `Cc1ccc(S(=O)(=O)Nc2ccc(NC(=O)Nc3cccc(C(F)(F)F)c3)cc2)cc1`, the Potency was 35 µM (active).

For the compound `O=C(/C=C/c1ccc(O)c(O)c1)c1ccc(S(=O)(=O)N2CCCCCC2)cc1`, the Potency is 27.2 µM (active).

In the case of `CN(C)c1nccc(N(Cc2ccccc2)Cc2ccccc2)c1C#N`, the Potency was 15.7 µM (active).

`O=C(Nc1nnc(C2=COCCO2)o1)c1ccc(Cl)cc1`: the Potency was 7.14 µM (active).

For the compound `N#CC1=C(N)Oc2n[nH]c(-c3cccs3)c2C1C1CCCCC1` (stereo not given), the Potency was 7.69 µM (active).

Take `Cc1oc2c(O)c(O)ccc2c(=O)c1-c1cnn(-c2ccccc2)c1`: the Potency is 15.5 µM (active).

With `COc1ccc(Cc2nc(C(=O)Nc3ccc(OC)cc3)cs2)cc1`, the Potency was 35.8 µM (active).

On to `Cc1cc(C)c2cc(CN(Cc3nnnn3C3CCCCC3)CC3CCCO3)c(=O)[nH]c2c1` (stereo not given), for which the Potency was 26.9 µM (active).

As to `Cc1[nH]nc(-c2ccc(O)cc2O)c1Oc1ccccc1`, the Potency was 27 µM (active).

For `COc1ccc(C(Nc2ccccn2)c2c(NC(=O)c3ccco3)sc(C)c2C)cc1` (stereo not given), the Potency was 23.2 µM (active).

Turning to `CCc1cc(-c2n[nH]c(C)c2Oc2ccc(C(C)C)cc2)c(O)cc1O`, the Potency was 20.2 µM (active).

These data come from PubChem BioAssay AID493216 (National Center for Advancing Translational Sciences (NCATS), 2011).
